Test results taken from ChEMBL document CHEMBL3988442, “University of Dundee, Small-Polar-MMV Screening Library” (2021).
Values joined by “and” are separate entries in the source; they are usually repeats but may differ in a detail not shown here. Equal values may be shown once. For part of these data: Potency and affinity values are given separately.

Key:
Set-up in all cases: scale not given: direction of the effect not stated beside the values
[1] = target: Protein translocase subunit SecA (Escherichia coli (strain K12)) (UniProt P10408); test: Assay to Identify E. coli SecA ATPase Inhibitors; format: functional; conditions: 30 µM
Chain of Protein translocase subunit SecA (Escherichia coli (strain K12)) (P10408 whole entry): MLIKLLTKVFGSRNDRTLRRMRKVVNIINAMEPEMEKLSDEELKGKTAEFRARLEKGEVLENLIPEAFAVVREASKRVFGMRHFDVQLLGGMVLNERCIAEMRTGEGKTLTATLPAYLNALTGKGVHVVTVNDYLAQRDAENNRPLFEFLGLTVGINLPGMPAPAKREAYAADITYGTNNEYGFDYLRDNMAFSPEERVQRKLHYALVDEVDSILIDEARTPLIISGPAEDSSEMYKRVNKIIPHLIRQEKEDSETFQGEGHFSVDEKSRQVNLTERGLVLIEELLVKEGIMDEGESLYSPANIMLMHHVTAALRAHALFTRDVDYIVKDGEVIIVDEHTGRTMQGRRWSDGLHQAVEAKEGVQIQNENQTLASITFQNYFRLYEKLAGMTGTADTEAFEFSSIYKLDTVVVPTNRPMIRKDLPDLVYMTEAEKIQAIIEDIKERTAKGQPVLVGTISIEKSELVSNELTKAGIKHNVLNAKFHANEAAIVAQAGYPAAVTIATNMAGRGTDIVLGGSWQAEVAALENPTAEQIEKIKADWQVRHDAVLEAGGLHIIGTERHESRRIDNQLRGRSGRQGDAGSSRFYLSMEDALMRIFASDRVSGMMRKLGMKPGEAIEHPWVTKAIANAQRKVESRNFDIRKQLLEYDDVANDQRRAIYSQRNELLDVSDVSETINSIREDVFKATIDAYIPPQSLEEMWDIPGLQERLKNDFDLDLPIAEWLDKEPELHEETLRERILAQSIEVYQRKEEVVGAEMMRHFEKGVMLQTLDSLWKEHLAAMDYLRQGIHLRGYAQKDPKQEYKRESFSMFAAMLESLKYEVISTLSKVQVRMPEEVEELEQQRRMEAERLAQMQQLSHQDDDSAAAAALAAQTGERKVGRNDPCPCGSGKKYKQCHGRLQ

[2] = target: T1, Ubiquitin-activating enzyme e1, putative (Leishmania donovani (strain BPK282A1)) (UniProt E9BSI1); test: Leishmania donovani Ubiquitin Activating Enzyme (LdE1); format: functional; conditions: 30 µM
T1 sequence (whole entry): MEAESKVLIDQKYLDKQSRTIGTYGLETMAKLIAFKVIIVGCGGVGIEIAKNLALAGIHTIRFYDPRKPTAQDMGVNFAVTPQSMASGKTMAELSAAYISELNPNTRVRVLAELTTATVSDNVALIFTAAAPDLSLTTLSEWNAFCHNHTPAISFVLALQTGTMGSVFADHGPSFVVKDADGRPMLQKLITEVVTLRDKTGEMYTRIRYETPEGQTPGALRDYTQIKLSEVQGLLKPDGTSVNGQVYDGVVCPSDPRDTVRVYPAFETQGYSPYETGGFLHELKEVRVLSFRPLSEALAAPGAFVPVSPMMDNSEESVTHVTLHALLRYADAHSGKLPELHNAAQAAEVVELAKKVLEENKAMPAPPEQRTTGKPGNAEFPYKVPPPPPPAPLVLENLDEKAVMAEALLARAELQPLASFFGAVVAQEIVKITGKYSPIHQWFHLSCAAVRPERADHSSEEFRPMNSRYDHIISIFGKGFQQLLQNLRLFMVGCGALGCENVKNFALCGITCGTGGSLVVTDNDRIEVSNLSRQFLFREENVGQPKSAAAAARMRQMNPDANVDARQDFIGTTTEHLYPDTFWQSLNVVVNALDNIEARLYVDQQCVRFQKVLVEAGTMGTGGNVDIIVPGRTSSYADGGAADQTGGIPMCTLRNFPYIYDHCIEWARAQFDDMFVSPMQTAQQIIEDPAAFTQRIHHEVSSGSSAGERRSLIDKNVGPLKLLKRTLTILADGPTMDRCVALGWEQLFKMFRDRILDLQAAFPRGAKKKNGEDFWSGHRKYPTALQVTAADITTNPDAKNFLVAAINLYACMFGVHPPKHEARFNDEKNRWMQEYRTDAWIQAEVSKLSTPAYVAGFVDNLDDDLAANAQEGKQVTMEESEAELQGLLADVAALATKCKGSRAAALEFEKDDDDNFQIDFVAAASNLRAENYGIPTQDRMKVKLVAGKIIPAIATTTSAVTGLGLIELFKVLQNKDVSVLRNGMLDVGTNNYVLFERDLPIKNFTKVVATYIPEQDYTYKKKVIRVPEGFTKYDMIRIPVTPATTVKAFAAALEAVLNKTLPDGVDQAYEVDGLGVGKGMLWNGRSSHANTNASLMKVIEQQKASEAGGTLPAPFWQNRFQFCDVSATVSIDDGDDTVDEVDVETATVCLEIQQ

[3] = target: AMP-activated protein kinase, AMPK (Homo sapiens) (UniProt P54646+O43741+P54619+Q9UGJ0+Q9Y478+Q13131+Q9UGI9); test: AMP-dependent Kinase enzyme assay. An in vitro enzyme assay that detects ADP turnover that is directly proportional to AMPK activity. This uses naive AMPK that is activated during the assay with MK-8722; format: functional; conditions: 30 µM
[4] = target: Sialic acid-binding Ig-like lectin 9 (Homo sapiens) (UniProt Q9Y336); test: Hs-Siglec9 ALPHAscreen SOP 20170721; conditions: 10 µM
Chain of Sialic acid-binding Ig-like lectin 9 (Homo sapiens) (Q9Y336 whole entry): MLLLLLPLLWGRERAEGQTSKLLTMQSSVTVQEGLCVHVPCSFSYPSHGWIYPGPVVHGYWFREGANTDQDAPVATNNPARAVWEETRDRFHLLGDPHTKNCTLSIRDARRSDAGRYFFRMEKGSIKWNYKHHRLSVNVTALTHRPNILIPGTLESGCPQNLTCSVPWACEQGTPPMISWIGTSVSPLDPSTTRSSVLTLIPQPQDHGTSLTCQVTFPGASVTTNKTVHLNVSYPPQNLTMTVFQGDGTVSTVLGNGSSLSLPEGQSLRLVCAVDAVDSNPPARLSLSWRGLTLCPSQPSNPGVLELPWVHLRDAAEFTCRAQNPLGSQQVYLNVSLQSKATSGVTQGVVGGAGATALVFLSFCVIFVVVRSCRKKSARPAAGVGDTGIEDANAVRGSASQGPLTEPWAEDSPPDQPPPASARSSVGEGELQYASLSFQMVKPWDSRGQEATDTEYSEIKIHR

Trypanosoma cruzi = test: Trypanosoma cruzi phosphomannomutase and mannose-1-phosphate guanylyltransferase assay; format: functional; conditions: 10 µM
[5] = target: T2, Arginase-2, mitochondrial (Homo sapiens) (UniProt P78540); test: in vitro enzyme assay to detect the production of urea directly proportional to the activity of Arginase II; format: functional; conditions: 33.3 µM; also: in the data most compounds retested in dose-response had high values
T2 sequence (whole entry): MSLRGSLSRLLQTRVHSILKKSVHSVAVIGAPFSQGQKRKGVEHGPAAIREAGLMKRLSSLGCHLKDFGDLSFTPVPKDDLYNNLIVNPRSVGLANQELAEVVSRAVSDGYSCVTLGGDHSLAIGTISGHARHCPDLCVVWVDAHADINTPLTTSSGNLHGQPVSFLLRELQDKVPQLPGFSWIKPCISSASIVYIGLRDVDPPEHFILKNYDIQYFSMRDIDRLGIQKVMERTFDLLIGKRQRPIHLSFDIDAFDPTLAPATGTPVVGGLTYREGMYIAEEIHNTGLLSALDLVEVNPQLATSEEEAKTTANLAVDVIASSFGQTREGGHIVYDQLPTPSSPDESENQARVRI

[6] = target: T3, Proteasome subunit beta (Trypanosoma cruzi) (UniProt O96673); test: Trypanosoma cruzi proteasome chymotrypsin-like activity (TcProtChymo) assay.; also: in the data most compounds retested in dose-response had high values; format: functional; conditions: 9.37 µM
T3 sequence (whole entry): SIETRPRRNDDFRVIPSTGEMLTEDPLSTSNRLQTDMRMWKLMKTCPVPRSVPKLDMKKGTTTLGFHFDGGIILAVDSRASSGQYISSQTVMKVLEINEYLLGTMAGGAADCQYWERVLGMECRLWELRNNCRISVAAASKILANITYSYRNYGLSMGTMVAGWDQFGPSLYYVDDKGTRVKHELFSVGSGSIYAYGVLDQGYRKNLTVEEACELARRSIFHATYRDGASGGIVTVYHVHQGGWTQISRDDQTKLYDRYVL

N/A = test: Trypanosoma cruzi proteasome luciferase counter-screen; format: functional; conditions: 9.37 µM
Homo sapiens = organism: Homo sapiens; test: To identify inhibition of the IFN signalling (Jak-Stat) pathway via expression of an eGFP reporter gene under the control of an IFN-stimulated response element (ISRE) containing MxA promoter.; format: functional; conditions: 30 µM
[7] = target: T4, Tyrosyl-tRNA synthetase, putative (Trypanosoma cruzi (strain CL Brener)) (UniProt Q4DSP6); test: Trypanosoma cruzi tyrosyl tRNA synthetase (TcYRS) _High Tyrosine SOP; format: functional; conditions: 30 µM; also: in the data most compounds retested in dose-response had high values
T4 sequence (whole entry): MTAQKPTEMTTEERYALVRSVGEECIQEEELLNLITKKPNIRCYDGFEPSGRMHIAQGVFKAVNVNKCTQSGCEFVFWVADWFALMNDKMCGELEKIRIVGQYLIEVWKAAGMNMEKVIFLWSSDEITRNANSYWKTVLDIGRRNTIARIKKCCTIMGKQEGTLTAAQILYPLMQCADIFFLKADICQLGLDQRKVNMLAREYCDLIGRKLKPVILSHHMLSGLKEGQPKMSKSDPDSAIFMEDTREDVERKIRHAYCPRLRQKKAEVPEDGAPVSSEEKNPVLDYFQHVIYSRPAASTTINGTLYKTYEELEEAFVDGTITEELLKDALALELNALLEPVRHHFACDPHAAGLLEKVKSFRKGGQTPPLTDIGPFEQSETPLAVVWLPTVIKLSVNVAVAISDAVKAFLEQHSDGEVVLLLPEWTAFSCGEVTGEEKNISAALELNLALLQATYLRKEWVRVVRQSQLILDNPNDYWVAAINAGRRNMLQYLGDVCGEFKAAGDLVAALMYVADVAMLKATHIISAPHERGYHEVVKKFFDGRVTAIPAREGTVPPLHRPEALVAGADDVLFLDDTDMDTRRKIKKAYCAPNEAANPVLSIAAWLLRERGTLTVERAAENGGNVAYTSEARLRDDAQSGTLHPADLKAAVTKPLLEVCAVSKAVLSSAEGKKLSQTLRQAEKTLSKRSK

[8] = target: T4, Tyrosyl-tRNA synthetase, putative (Trypanosoma cruzi (strain CL Brener)); test: Trypanosoma cruzi tyrosyl tRNA synthetase (TcYRS) SOP; format: functional; conditions: 30 µM
[9] = target: Chromo domain-containing protein 1 (Saccharomyces cerevisiae (strain ATCC 204508 / S288c) (Baker's yeast)) (UniProt P32657); test: ScCHD-1 Enzyme Inhibition Assay; format: functional; conditions: 30 µM; also: in the data most compounds retested in dose-response had high values
Chain of Chromo domain-containing protein 1 (Saccharomyces cerevisiae (strain ATCC 204508 / S288c) (Baker's yeast)) (P32657 whole entry, the tested form may be a part): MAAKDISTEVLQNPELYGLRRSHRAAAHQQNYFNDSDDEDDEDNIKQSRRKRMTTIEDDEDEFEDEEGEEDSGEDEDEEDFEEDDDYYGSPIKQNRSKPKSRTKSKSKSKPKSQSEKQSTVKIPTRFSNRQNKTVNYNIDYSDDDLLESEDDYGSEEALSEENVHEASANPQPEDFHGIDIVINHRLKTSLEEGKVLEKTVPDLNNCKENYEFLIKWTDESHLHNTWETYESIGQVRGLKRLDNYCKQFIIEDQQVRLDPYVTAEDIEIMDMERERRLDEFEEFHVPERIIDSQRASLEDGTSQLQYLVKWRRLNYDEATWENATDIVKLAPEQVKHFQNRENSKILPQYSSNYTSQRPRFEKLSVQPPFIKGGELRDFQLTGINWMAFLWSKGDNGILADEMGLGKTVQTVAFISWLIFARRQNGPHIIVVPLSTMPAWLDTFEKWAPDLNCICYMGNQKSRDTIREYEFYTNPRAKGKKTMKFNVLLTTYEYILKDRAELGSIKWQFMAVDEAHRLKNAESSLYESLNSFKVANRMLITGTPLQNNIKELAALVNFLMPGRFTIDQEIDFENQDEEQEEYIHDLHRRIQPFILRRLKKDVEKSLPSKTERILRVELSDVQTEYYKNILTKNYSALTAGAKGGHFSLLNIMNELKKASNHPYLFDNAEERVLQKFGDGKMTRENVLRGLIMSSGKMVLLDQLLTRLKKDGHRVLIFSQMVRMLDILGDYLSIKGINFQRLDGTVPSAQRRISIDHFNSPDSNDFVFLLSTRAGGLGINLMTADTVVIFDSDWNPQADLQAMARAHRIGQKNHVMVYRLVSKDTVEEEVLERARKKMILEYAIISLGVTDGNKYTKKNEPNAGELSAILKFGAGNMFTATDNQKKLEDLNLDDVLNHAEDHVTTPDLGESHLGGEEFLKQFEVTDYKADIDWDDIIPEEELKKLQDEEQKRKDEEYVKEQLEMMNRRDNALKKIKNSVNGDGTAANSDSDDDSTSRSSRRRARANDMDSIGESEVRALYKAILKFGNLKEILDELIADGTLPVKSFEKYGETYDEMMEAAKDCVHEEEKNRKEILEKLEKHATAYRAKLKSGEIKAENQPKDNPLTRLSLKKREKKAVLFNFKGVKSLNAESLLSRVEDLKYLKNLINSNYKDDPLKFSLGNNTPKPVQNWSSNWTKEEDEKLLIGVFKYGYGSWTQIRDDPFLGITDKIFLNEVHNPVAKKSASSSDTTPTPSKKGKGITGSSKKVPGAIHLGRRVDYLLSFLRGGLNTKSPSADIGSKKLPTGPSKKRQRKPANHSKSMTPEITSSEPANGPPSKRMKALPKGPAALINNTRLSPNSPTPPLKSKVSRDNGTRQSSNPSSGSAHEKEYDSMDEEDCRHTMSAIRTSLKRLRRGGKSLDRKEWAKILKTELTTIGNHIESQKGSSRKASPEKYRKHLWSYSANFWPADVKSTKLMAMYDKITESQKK

Structure (SMILES)	Percent Effect [1] [%]	Percent Effect [2] [%]	Percent Effect [3] [%]	Percent Effect [4] [%]	Percent Effect (Trypanosoma cruzi) [%]	Percent Effect [5] [%]	Percent Effect [6]	Percent Effect (N/A)	Percent Effect (Homo sapiens) [%]	Percent Effect [7] [%]	Percent Effect [8] [%]	Percent Effect [9] [%]
CNC(=O)N1CC[C@@H]2CN(Cc3cccnc3)S(=O)(=O)[C@@H]2CC1	-2.59	8.11	4.84	-4.72	1.27	0.319	11.4% and 31.6% and 11.9%	5.24% and 4.76%	-15.6	0	15.4	0.163
Cc1cnn(C2CN(CC(=O)NCc3ccccn3)C2)c1	0.391	26.3	-12.2	-9.97	7.56	-4.32	63.5% and 62% and 58.8%	11.6% and 13.6%	-8.2	17.2	25.9	-5.97
Cn1cc(-c2cnc(N3CCCC3)nc2)cc1C(=O)O	-4.18	8.11	4.07	6.18	6.05	22.9	95.3% and 96.7% and 97.6%	80% and 80.9%	-5.85	5.94	13.4	-8.33
COc1ccc(Cl)cc1C(=O)N1CCOC2(CNCCOC2)C1 (stereo not given)	-5.73	-2.7	0.241	-0.752	-3.86	-1.43	7.59% and 10.9% and 31.4%	12.4% and 13.6%	-6.05	2.65	4.88	-2.64
Cc1ccc(S(=O)(=O)Nc2ccc(-n3cccc3C(=O)O)c(C)c2)s1	-4.28	5.26	12.2	2.35	-5.55	9.47	29.7% and 25.9% and 32.3%	14.7% and 12.8%	-7.51	-9.57	-15.6	4.9
CN(C(=O)Cc1ccc(NC(=O)NC2CCC2)cc1)c1ccccc1	-9.26	5.26	-0.53	9.14	4.58	0	41.9% and 43.6% and 48.1%	15.8% and 14.9%	9.37	4.25	15.6	-19
c1cc(OCc2ccc3c(c2)OCO3)ccc1CNC1CC1	7.84	0	0.713	-11.4	-6.91	-18.9	97.3% and 98.3% and 97.4%	85.2% and 85%	14.4	-2.13	0	38.5
CCc1nc(COc2ccc(OCc3cnn(C)c3)cc2)no1	-3.52	13.5	-5.93	21.3	3.86	4.29	50.7% (2×) and 48.5%	32% and 28.2%	23.4	3.7	19.5	-9.15
Cc1nc(CN2C[C@@H]3CN(C(=O)c4cccn4C)C[C@@H]3C2=O)cs1	1.08	13.5	1.31	-6.65	-4.2	-0.955	13.3% and 13.5% and 30.8%	6.13% and 6.46%	11.3	3.24	15.4	-1.02
Cc1ccc(C(=O)Nc2cn[nH]c2)cc1C	0.399	18.4	16.7	3.99	0.188	1.15	53% and 40.4% and 50.9%	27.1% and 25%	5.81	11.3	24.4	-9.31
